Records with an inconclusive call do not appear. Active and inactive are the calls of the source. The calls were made as follows: active = hit-call score of the fitted dose curve at least 0.9, where 1 is the maximum; inconclusive = response in the unintended direction; inactive = score below 0.9.
How the values were obtained:
[1] = target: Cellular tumor antigen p53 (Homo sapiens) (UniProt P04637); assay: TOX21_p53_BLA_p2_ratio: Tox21 HCT-116 p53 Agonism Beta-lactamase Assay, Ratio, Phase 2 (AID 2283592)
In short: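 In this cell-based reporter format, HCT116 cells were dosed with chemicals delivered from DMSO by 217-fold dilution and incubated 16 h at 37C. Emission at 460 and 530 nm after 2 h CCF4-AM loading provided the ratio, fitted upward versus DMSO.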

[2] = TOX21_p53_BLA_p3_viability: Viability Assessment in the Tox21 HCT-116 p53 Agonism Beta-lactamase Assay, Phase 3 (AID 2283593);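 also: cells exposed to compound for 16 h before reading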
In short: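 HCT116 cells, 4000/well, dosed 5 h after plating by pin transfer (217-fold dilution from DMSO stock) and incubated 16 h at 37C, 5% CO2. Viability read as ATP luminescence with CellTiter-Glo after 30 min at room temperature.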

[3] = target: Cellular tumor antigen p53 (Homo sapiens) (UniProt P04637); assay: TOX21_p53_BLA_p3_ratio: Tox21 HCT-116 p53 Agonism Beta-lactamase Assay, Ratio, Phase 3 (AID 2283596)
In short: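 HCT116 p53-bla cells (4000/well) given compound in DMSO (217-fold dilution) after 5 h, incubated 16 h at 37C. CCF4-AM substrate 2 h at room temperature; 460/530 nm emission ratio, gain fitted against DMSO.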

[4] = TOX21_p53_BLA_p4_viability: Viability Assessment in the Tox21 HCT-116 p53 Agonism Beta-lactamase Assay, Phase 4 (AID 2283597);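 also: hits lower the luminescence signal meaning cytotoxicity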
In short: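 We seeded HCT116 p53 reporter cells at 4000/well and waited 5 h. We then added compounds in DMSO at a 217-fold dilution and incubated for 16 h. Viability was read as CellTiter-Glo luminescence after 30 min at RT.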

[5] = target: Cellular tumor antigen p53 (Homo sapiens) (UniProt P04637); assay: TOX21_p53_BLA_p5_ratio: Tox21 HCT-116 p53 Agonism Beta-lactamase Assay, Ratio, Phase 5 (AID 2283599)
In short: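 HCT-116 p53-bla cells (4000/well) plated 5 h, dosed with compound (217-fold DMSO dilution) for 16 h at 37 C; CCF4-AM substrate 2 h at room temperature. Activity is the 460/530 nm emission ratio (405 nm excitation), fitted in gain-of-signal direction versus DMSO.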

[6] = TOX21_p53_BLA_p5_viability: Viability Assessment in the Tox21 HCT-116 p53 Agonism Beta-lactamase Assay, Phase 5 (AID 2283600)
In short: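 Compounds, pinned from DMSO at 217-fold dilution, were left on the cells for 16 h. The viability endpoint was ATP content measured by CellTiter-Glo luminescence, where falling signal reflects cytotoxicity.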

[7] = target: Cellular tumor antigen p53 (Homo sapiens) (UniProt P04637); assay: TOX21_p53_BLA_p4_ratio: Tox21 HCT-116 p53 Agonism Beta-lactamase Assay, Ratio, Phase 4 (AID 2283601)
In short: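 HCT-116 p53 beta-lactamase reporter cells (4000/well) preincubated 5 h, then compound (217-fold dilution of DMSO stock) for 16 h at 37C. CCF4-AM substrate added 2 h at room temperature; 460/530 nm emission ratio fitted upward versus DMSO.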

Cellular tumor antigen p53 (Homo sapiens), sequence (P04637 whole entry, looked up): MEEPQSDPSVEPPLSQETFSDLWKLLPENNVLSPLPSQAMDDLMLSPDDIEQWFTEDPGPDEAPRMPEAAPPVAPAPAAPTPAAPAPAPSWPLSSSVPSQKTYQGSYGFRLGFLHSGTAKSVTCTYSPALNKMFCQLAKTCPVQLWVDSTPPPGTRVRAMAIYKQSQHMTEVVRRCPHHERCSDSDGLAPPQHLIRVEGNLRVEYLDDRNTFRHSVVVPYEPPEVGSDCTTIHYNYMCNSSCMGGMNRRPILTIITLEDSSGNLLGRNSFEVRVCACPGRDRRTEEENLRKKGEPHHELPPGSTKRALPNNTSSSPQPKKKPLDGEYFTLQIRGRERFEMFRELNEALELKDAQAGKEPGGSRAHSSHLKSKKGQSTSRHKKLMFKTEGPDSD

| Structure (SMILES) | outcome [1] | outcome [2] | outcome [3] | outcome [4] | outcome [5] | outcome [6] | outcome [7] | AC50 [1] | AC50 [5] | AC50 [7] | AC50 [4] |
| --- | --- | --- | --- | --- | --- | --- | --- | --- | --- | --- | --- |
| CC1=C(C=O)C(C)(C)CC=C1 | inactive | inactive | inactive | inactive | inactive | – | – | – | – | – | – |
| Nc1nnnn1-c1ccccc1 | inactive | inactive | inactive | inactive | inactive | inactive | – | – | – | – | – |
| CCN1CC(CCN2CCOCC2)C(c2ccccc2)(c2ccccc2)C1=O (stereo not given) | inactive | inactive | inactive | inactive | inactive | – | – | – | – | – | – |
| CC(=O)Nc1ccc(S(=O)(=O)Nc2ccc([N+](=O)[O-])cc2)cc1 | inactive | inactive | inactive | inactive | inactive | – | – | – | – | – | – |
| CCOC(=O)CC#N | inactive | inactive | inactive | inactive | inactive | inactive | inactive | – | – | – | – |
| CO[C@@H]1[C@@H](O[C@@H]2O[C@H](C)[C@@H](O[C@H]3C[C@](C)(O)[C@@H](O)[C@H](C)O3)[C@H](N(C)C)[C@H]2O)[C@H](CC=O)C[C@@H](C)[C@H](O[C@H]2CC[C@H](N(C)C)[C@@H](C)O2)/C=C\C=C\C[C@@H](C)OC(=O)C[C@H]1O | inactive | inactive | inactive | inactive | inactive | – | – | – | – | – | – |
| Cc1ccc2c(c1[N+](=O)[O-])C(=O)c1ccccc1C2=O | – | inactive | inactive | inactive | – | inactive | – | 22.5 µM (active) | 20.3 µM (active) | 25.7 µM (active) | – |
| CCCCOc1cc(C(=O)OCCN(CC)CC)ccc1N | inactive | inactive | inactive | inactive | inactive | – | – | – | – | – | – |
| O=C(O)O | inactive | inactive | inactive | inactive | inactive | inactive | inactive | – | – | – | – |
| CO/N=C(\C(=O)N[C@@H]1C(=O)N2C(C(=O)O)=C(COC(C)=O)CS[C@H]12)c1csc(N)n1 (stereo in doubt) | inactive | inactive | inactive | inactive | inactive | inactive | inactive | – | – | – | – |
| Nc1ncnc2c1ncn2[C@@H]1O[C@H](COP(=O)(O)OP(=O)(O)OP(=O)(O)O)[C@@H](O)[C@H]1O | inactive | inactive | inactive | inactive | inactive | inactive | inactive | – | – | – | – |
| Nc1cc(C(Cl)=C(Cl)Cl)c(S(N)(=O)=O)cc1S(N)(=O)=O | inactive | inactive | inactive | inactive | inactive | inactive | inactive | – | – | – | – |
| O=C1N=C(O)CN1N=Cc1ccc(-c2ccc([N+](=O)[O-])cc2)o1 | inactive | inactive | inactive | inactive | inactive | inactive | inactive | – | – | – | – |
| COc1ncnc(NS(=O)(=O)c2ccc(N)cc2)c1OC | inactive | inactive | inactive | inactive | inactive | inactive | inactive | – | – | – | – |
| CC(C)(C)S | inactive | inactive | inactive | inactive | inactive | inactive | inactive | – | – | – | – |
| Oc1ccc(Cc2ccccc2)cc1 | – | inactive | inactive | inactive | inactive | inactive | inactive | 66.5 µM (active) | – | – | – |
| Cc1cn([C@H]2C[C@H](O)[C@@H](CO)O2)c(=O)[nH]c1=O | inactive | inactive | inactive | inactive | inactive | inactive | inactive | – | – | – | – |
| c1ccc(-n2cnnn2)cc1 | inactive | inactive | inactive | inactive | inactive | inactive | inactive | – | – | – | – |
| COc1cccc(N(C)C(=S)Oc2ccc3c(c2)CCCC3)n1 | inactive | inactive | inactive | inactive | inactive | inactive | inactive | – | – | – | – |
| Cc1cccn2c(=O)c(-c3nnn[nH]3)cnc12 | inactive | inactive | inactive | inactive | inactive | inactive | inactive | – | – | – | – |
| O=C(O)Cc1ccccc1Oc1ccc(Cl)cc1Cl | inactive | inactive | inactive | inactive | inactive | inactive | inactive | – | – | – | – |
| C=C(C)C(=O)OCC(C)(C)COC(=O)C(=C)C | inactive | inactive | inactive | inactive | inactive | inactive | inactive | – | – | – | – |
| O=C(O)Cc1ccc(-c2ccccc2)cc1 | inactive | inactive | inactive | inactive | inactive | inactive | inactive | – | – | – | – |
| COCC(O)CO (stereo not given) | inactive | inactive | inactive | inactive | inactive | inactive | inactive | – | – | – | – |
| O=S1(=O)c2cccc3cccc(c23)N1CCCN1CCN(c2ccc(F)cc2)CC1 | inactive | inactive | inactive | – | inactive | inactive | inactive | – | – | – | 41.2 µM (active) |
| CC1(C)O[C@H]2CC(=O)OC[C@]23[C@H]2CC[C@@]4(C)[C@H](c5ccoc5)OC(=O)[C@H]5O[C@]54[C@]2(C)C(=O)C[C@@H]13 | inactive | inactive | inactive | inactive | inactive | inactive | inactive | – | – | – | – |
| C[N+](C)(CCOc1ccccc1)Cc1cccs1 | inactive | inactive | inactive | inactive | inactive | inactive | inactive | – | – | – | – |
| O=C(c1ccccc1)c1cccc(O)c1 | inactive | inactive | inactive | inactive | inactive | inactive | inactive | – | – | – | – |

Source: PubChem BioAssay (EPA / NIEHS)
